Inconclusive results are not listed. Unmarked numbers belong to inactive results.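 The calls were made as follows: active = every repeat run fits a falling-signal curve with half-maximal potency within ten times top tested dose; inconclusive = runs disagree, or flat moderate drop, or poor fit; inactive = every run inactive, including signal moving upward.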
assay: inhibition of ADP-Glo detection reagents, dose response, artefact control for CDK5 inhibitor project, biochemical, luminescence, cherry-picked samples, set 2 (AID 504546); details: ADP-Glo detection reagent counter screen, 5 uM ADP; series mostly up to 30 µM; activity change, negative = inhibition: at the top concentration;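 also: 0% = DMSO wells and -100% = wells lacking ADP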

Row | Compound | activity change, negative = inhibition
1 | Nc1ccc2c(c1)C(=NO)c1ccccc1-2 | -0.568%
2 | O=C(O)c1ccc(N/N=C/c2ccc(C(F)(F)F)cc2)cc1 | -9.49%
3 | O=C(Cc1ccc(O)cc1)NCCNC(=S)NCc1ccccc1 | 19.9%
4 | CC(C)n1cnc2c(NCc3ccccc3)nc(NCc3ccccc3)nc21 | 20.6%
5 | Cc1cc(C)c2nc(C(F)(F)F)c(C#N)c(N)c2c1 | 0.162%
6 | CCc1c(Nc2ccccc2Cl)nc(N)[nH]c1=O | -6.75%
7 | Cc1ccc(C(=O)O/N=C(\N)c2ccccn2)cc1C | 14%
8 | COc1ccc(Nc2nc(N)c([N+](=O)[O-])c(N3CCCC3)n2)cc1 | -1.93%
9 | COc1ccc(Nc2nccc(-c3ccc([N+](=O)[O-])cc3)n2)cc1 | -11.6%
10 | COc1ccc(C(=O)c2sc(Nc3ccccc3)nc2N)cc1 | 14.6%
11 | COc1cc(/C=N/Nc2ccc(C(F)(F)F)cn2)cc(OC)c1O | 1.2%
12 | Cc1cc(-c2nsc(=O)o2)c(S(C)(=O)=O)s1 | 2.16%
13 | CC(C)n1cnc2c(Nc3ccc(C(=O)O)cc3)nc(Cl)nc21 | 5.34%
14 | Nc1ccc(-c2cnc(N)c(C(=O)c3cccnc3)n2)cn1 | -4.42%
15 | Oc1cccc(C=NNc2ccccn2)c1 | 12.7%
16 | CCN1C(=O)/C(=C2/Sc3ccc(OC)cc3N2C)SC1=Nc1cccc(O)c1 | 11.8%
17 | COc1cc(OC)cc(C(=O)NNC(=O)c2ccccn2)c1 | 7.72%
18 | CC(C)=CCNc1ncnc2c1c(C#N)cn2C1OC(CO)C(O)C1O (stereo unspecified) | -6.7%

Row | Compound | activity change, negative = inhibition
19 | COc1ccc2nc3c(cc2c1)c(NC(=O)C1CCCO1)nn3CC(C)C (stereo unspecified) | 16.2%
20 | Oc1ccc(/C=N/Nc2ccc(C(F)(F)F)cn2)cc1 | -9.1%
21 | Clc1cccc(Cl)c1/C=N/Nc1c(Cl)cncc1Cl | -10.4%
22 | CC(C)(C)N=Cc1c(O)ccc2oc3c(c12)CCCC3 | 2.31%
23 | Oc1cc2c(cc1O)C1c3ccc(O)c(O)c3OCC1(O)C2 (stereo unspecified) | -5.27%
24 | Cc1ncc(CO)c(/C=N/Nc2ccc(C(F)(F)F)cn2)c1O | 5.08%
25 | Clc1cnc(N/N=C/c2ccncc2)c(Cl)c1 | -11.8%
26 | Nc1nc(Nc2ccccc2F)sc1C(=O)c1ccccc1 | -10.2%
27 | Oc1ccc(/C=N/Nc2nccnc2Cl)c(O)c1 | -6.66%
28 | Nc1nc(Nc2ccccc2)nc(NCCO)c1[N+](=O)[O-] | 16.5%
29 | Cc1nc(Nc2ccccc2)sc1C(=O)c1ccc(F)cc1 | 5.44%
30 | O=C(NNC(=O)c1ccco1)c1ccccc1 | 4.63%
31 | Clc1cncc(Cl)c1N/N=C/c1ccncc1 | -4.29%
32 | OCCCNc1cc(-c2ccnc(Nc3cccc(Cl)c3)n2)ccn1 | 4.16%
33 | OCCCNc1nccc(-c2cc(Nc3cccc(Cl)c3)ncn2)n1 | 5.63%
34 | CCNc1nc(N)nc(-c2cc(Cl)ccc2O)n1 | -11.2%
35 | CCc1cc(C(=O)c2ccc(OC)cc2)c(N)s1 | 15.9%
36 | Nc1nc(Nc2cccc(Cl)c2)nc(NCCO)c1[N+](=O)[O-] | 16.8%
